The sample as a whole holds a higher share of hits than the screen did.
Pf Dd2 growth – inhibitors of Plasmodium falciparum Dd2 growth; 4.3% of 120,000 active; AID 1347417; P. falciparum Dd2 growth, SYBR Green, 72 h; Potency, µM (titrated, usually from 28.9 µM), most hits filed as inhibitors; active = well fitted inhibition curve with a large enough effect; note: nearly all actives have a fitted effect of over 65% in size
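Readout: SYBR Green fluorescence, 485 nm excitation, 535 nm emission, after ~16 h lysis at 37C. Before that, Dd2-infected red cells (2.5% hematocrit) grew 72 h with compound, 29 uM top final concentration.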
Of the large screens only hits and unclear results are named; the others gave an inactive call.

CC(C)C1=NOC2(CCN(Cc3ccc(C(F)(F)F)cc3)CC2)C1	none
COc1cccc(NC(=O)Cn2c(=O)n(-c3ccccc3)c(=O)c3c2cc(C)n3C)c1	none
COc1ccc(-c2nnc(C[C@@H]3C[C@@H](C(C)C)[C@H](CN(C)CCC#N)C=C3C)o2)cc1	Pf Dd2 growth 7.9µM
COc1cc2c(=O)c(S(=O)(=O)c3ccc(F)cc3)cn(Cc3ccccc3C)c2cc1OC	Pf Dd2 growth 11µM
CCc1noc([C@@H]2CC(F)(F)CN2C(=O)c2cc(C3CC3)[nH]n2)n1	none
CN1CC2(CCN(C(=O)NCc3ccco3)CC2)CC(c2ccccc2)C1=O (configuration not stated)	none
CC(C)c1nc2c(c(-c3ccc(O)cc3)n1)CCN(C(=O)c1ccc(F)cc1)CC2	none
COCc1noc([C@@H]2CC(F)(F)CN2S(=O)(=O)c2ccccc2)n1	none
COCc1nc2nc(-c3ccccc3)c(-c3ccccc3OC)cc2n1C	none
COc1ccc(OC2CN(Cc3ccccc3)C2)cc1	none
CCC(=O)N1CCCCCCn2c(nnc2-c2ccc(F)cc2)CC1	none
CCC(CC)NC(=O)CCC1CCN(C(=O)c2ccccc2)CC1	none
Cc1cc(C)c(Cn2c(C(O)c3ccccc3)nc3ccccc32)c(C)c1 (configuration not stated)	Pf Dd2 growth 3.2µM
CCCCNC(=O)C1CCc2sc(C(=O)N3CCOCC3)cc2C1 (configuration not stated)	none
Cc1cccc(C)c1NC(=O)Cn1cc(C(=O)c2ccco2)c2ccccc21	none
COc1ccccc1CNC(=O)[C@@H]1Cc2cn(C)c3cccc(c23)[C@H](CC(C)C)N1	none
COc1ccc(CNC(=O)NC2CCc3nnc(C4CC4)n3CC2)cc1 (configuration not stated)	none
CCOC(=O)c1ccc(NC(=O)C2CCCN(c3ncnc4onc(C)c34)C2)cc1 (configuration not stated)	Pf Dd2 growth 7.94µM
CNC(=O)c1cnn2ncccc12	none
O=C(c1ccc2c(c1)OCO2)N1CCC(N2Cc3cccn3C2=O)CC1	none
CCC(=O)Nc1ccccc1-c1nc2ccccc2n(C(CC)C(=O)Nc2cccc(Cl)c2)c1=O (configuration not stated)	none
O=C(c1ccccc1)N1CCn2c(nnc2[C@@H]2C[C@@H](O)CN2Cc2ccccc2)C1	none
COc1ccc([N+](=O)[O-])c(N2CC3CCC(C2)N3CC(F)(F)F)n1	none
Cc1ccc(C)c(NC(=O)C2CCCN(c3ncnc4onc(C)c34)C2)c1 (configuration not stated)	none
CCOC(=O)Cn1c(=O)n(-c2ccccc2OC)c2nc(-c3ccccc3F)nc(C(N)=O)c21	none
COc1ccc(CNC(=O)C2CCN(Cc3nc(-c4ccc(Cl)cc4)oc3C)CC2)cc1	none
CSc1ccc(-c2cccc(C(=O)O)c2)cc1	none
COc1ccc(C(=O)N[C@@H]2CCC[C@@H]2C(=O)NCc2cc(OC)ccc2OC)cc1	none
CC(=O)Nc1cccc(-c2csc(CN3CCCC(C)(NC(C)=O)C3)c2)c1 (configuration not stated)	none
CC(=O)Nc1ccc(CN2CCn3c(nnc3-c3ccncc3)C2)cc1	none
COc1ccc(C(=O)N[C@@H]2CCC[C@@H]2C(=O)N2CCN(Cc3ccc(F)cc3)CC2)cc1	none
CCOC(=O)N1CCc2c(sc3c2c(=O)n(-c2ccc(CC)cc2)c(=O)n3Cc2cccc(Cl)c2)C1	none
CN(C)c1ccc(CN[C@H]2C[C@H]3C(=O)NC[C@@H](CCC(=O)NC4CC4)N3C2)cc1	none
O=Cc1ccc(-c2cccc(Cl)c2)cc1	none
CCOc1cc(-c2c(-c3ccccc3)ncn2CCNC(C)=O)ccc1OC	none
CC1=C[C@@H](CNC(=O)CCC(=O)O)[C@H](C(C)C)C[C@H]1CC(=O)NCc1ccccn1	none
CCCCC(=O)NC1CCN(c2cn[nH]c(=O)c2)CC1	Pf Dd2 growth 2.82µM
O=C(Nc1ccccc1F)N1CCC2(CCCN(C3CCCCC3)C2=O)C1 (configuration not stated)	none
CO[C@H]1[C@H](NC(=O)COc2ccccc2)c2ccccc2C12CCNCC2	none
Cc1nnc(N2CCCC(C(=O)NCc3ccccc3F)C2)c2nn(-c3ccc(Cl)cc3)c(C)c12 (configuration not stated)	none
CC1=C[C@@H](CN)[C@H](C(C)C)C[C@H]1Cc1nc2ccc(C)cc2[nH]1	Pf Dd2 growth 10µM
CC/C=C\CCc1c(-c2ccccc2)ncn1CCN1CCN(C)CC1	Pf Dd2 growth 4.5µM
CCOc1ccc(NC(=O)NCC2CCOCC2)cc1	none
CC(C)CC(=O)N1CCCN(S(=O)(=O)c2ccccc2)CCC(=O)NCC1	none
Cc1nc2ccc(Cc3nc(-c4cccnn4)no3)cc2[nH]1	none
CCCS(=O)(=O)NCc1cccnc1Oc1ccc(F)c(F)c1	none
COc1ccc(-c2cnc(Nc3ccc(CN4CCN(C)CC4)cc3)c3c2CCO3)cn1	Pf Dd2 growth 6.3µM
CCOC(=O)c1cc(-c2ccccc2)n(CC(=O)Nc2ccc(CC)cc2)c1C	none
CC1=C[C@@H](CN2CCC(O)CC2)[C@H](C(C)C)C[C@H]1Cc1nnc(C(C)(C)C)o1	Pf Dd2 growth 10µM
O=C(CCC(F)(F)F)NC1CC(=O)N(CCCc2ccccc2)C1 (configuration not stated)	none
CCc1ccc(S(=O)(=O)c2nnn3c2nc(NCc2ccc(F)cc2)c2ccccc23)cc1	none
CCOc1ccc2c(n1)CCN(C(=O)Cc1cccc(C)c1)C2	Pf Dd2 growth 10µM
COc1ccccc1C(=O)N1CCC(Cc2nc(-c3ccc(F)cc3)no2)CC1	none
Cc1cnc(CNCC2(O)CNCCOC2)cn1 (configuration not stated)	none
COc1ccnc(-c2nnc3ccc(N(C)CCN(C)C)nn23)c1	none
Cc1cc(C(=O)N2CC[C@H]3CC(=O)N(Cc4ccc5c(c4)OCO5)CC[C@H]3C2)no1	none
COc1ccccc1OC(C)C(=O)NCC1(N2CCOCC2)CCCCC1 (configuration not stated)	none
COc1ccc2c(c1)OCC(CNC(=O)c1cc(-c3ccncc3)n[nH]1)C2 (configuration not stated)	Pf Dd2 growth 13µM
COc1ccccc1C(CC(=O)NCC(C)C)c1cn(C)c2ccccc12 (configuration not stated)	none
CCCc1nnc(C[C@@H]2C[C@@H](C(C)C)[C@H](CN3CC[C@H](NC(C)=O)C3)C=C2C)o1	Pf Dd2 growth 5µM
COc1ccc(C[C@H](NC(=O)C2=C[C@@H](NC(=O)Nc3ccccc3Br)[C@@H](O)[C@H](O)C2)C(N)=O)cc1	none
COCCN(Cc1cnn(C)c1)C(=O)c1ccc2nc(C)cn2c1	none
COC(=O)c1ccc2c(=O)n(CCCCCC(=O)N3CCN(c4cc(Cl)ccc4C)CC3)c(=O)[nH]c2c1	Pf Dd2 growth 10µM
C[C@@H]1C(=O)O[C@H]2[C@H]1CC[C@@]1(C)Cc3sc(NC(=O)c4c(Cl)cccc4Cl)nc3[C@@H](C)[C@H]21	none
CCOc1ccc2c(c1)c(=O)c(S(=O)(=O)c1ccc(C)cc1)cn2CC(=O)Nc1ccc(C)cc1	none
COCC1CN(C(C)=O)CC12CCN(S(=O)(=O)c1cccs1)CC2 (configuration not stated)	none
CCCCc1nc(C)cc(NCCNC(=O)C2CC3(CCNCC3)CN2)n1 (configuration not stated)	none
COc1cc(NC(=O)O[C@@H]2CC[C@]3(C)C(CC[C@@H](O)[C@H]3CC(=O)N3CCCC3)[C@]2(C)CO)cc(OC)c1OC (some centres not stated)	none
COc1ccccc1CN1CCc2nc(C(=O)N3CCOCC3)oc2CC1	none
COc1ccc(NC(=O)c2ccc3c(=O)n4nc(Nc5ccccc5C)sc4nc3c2)cc1	none
CC(=O)Nc1cccc(C(=O)N2CCC(n3cc(-c4nc(C(C)C)no4)nn3)C2)c1 (configuration not stated)	none
O=C(N[C@@H]1CN(c2ncccn2)C[C@H]1CO)c1ccncc1	none
Cc1cnc(C(=O)NC2C[C@H]3CC[C@@H](C2)N3C(=O)c2ccc(C)s2)cn1 (some centres not stated)	none
Cc1ccc(CN2C(=O)NC3(CCCN(C(=O)c4ccc(F)c(Cl)c4)C3)C2=O)cc1 (configuration not stated)	Pf Dd2 growth 7.1µM
COC[C@H]1CCCN1C(=O)CC[C@H]1CNC(=O)[C@@H]2[C@@H](CCN2Cc2ccccc2)N1C	none
